Measured values published in the supplement of paper PMC3334620.
The full ranking holds about 33,000 sequences; the median of “E-score (-0.5 to 0.5)” is about -0.016, and the highest 2% start at about 0.31. For the sample, the highest values were picked, then their nearest neighbours and some sequences at random.

Target: Cst6 (UniProt P40535)
Experiment: PBM E-score (8-mer binding enrichment) (E-score (-0.5 to 0.5)); higher = stronger / more preferred TF binding
Details: protein concentration: 200 nM; construct: GST-DNA-binding domain
In short: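 Universal all-10-mer Agilent arrays, fresh or stripped once, were converted to double-stranded form by primer extension. GST-tagged yeast transcription factors from PURExpress in vitro transcription/translation, full-length or DNA-binding domain only, were applied at about 100-200 nM and detected with fluorescent anti-GST. After masliner normalisation, the Universal PBM Analysis Suite scored each ungapped eight-base word together with its reverse complement by E-score.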

Sequence of UniProt P40535 (P40535 whole entry): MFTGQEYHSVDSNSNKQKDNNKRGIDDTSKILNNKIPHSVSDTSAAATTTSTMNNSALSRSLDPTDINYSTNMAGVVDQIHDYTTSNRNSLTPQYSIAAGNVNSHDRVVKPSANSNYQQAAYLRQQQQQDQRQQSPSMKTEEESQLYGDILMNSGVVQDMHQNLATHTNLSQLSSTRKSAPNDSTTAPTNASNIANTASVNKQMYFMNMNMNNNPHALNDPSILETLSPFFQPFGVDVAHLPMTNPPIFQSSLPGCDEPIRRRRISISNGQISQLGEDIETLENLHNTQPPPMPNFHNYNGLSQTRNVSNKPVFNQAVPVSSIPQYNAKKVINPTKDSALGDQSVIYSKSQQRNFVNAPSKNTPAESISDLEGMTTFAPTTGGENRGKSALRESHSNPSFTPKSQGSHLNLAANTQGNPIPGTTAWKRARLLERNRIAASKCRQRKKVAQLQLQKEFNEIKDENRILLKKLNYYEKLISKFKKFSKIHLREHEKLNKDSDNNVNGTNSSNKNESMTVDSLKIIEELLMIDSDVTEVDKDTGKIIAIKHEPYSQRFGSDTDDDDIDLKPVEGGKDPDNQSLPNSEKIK

Sequence	PBM E-score
CTGACCTA	-0.0164
CTAATGGA	-0.085
TCGTCAAA	0.195
CGTACGCC	0.111
CCACGTCA	0.472
ATTGTTAC	0.348
CAACACCC	-0.142
GTCATGAA	0.268
CCTAATAA	0.00168
AGAATGAA	0.207
AATTAATG	0.174
CGTCAACG	0.344
ATTATGTG	0.228
GATAGCGC	-0.152
TGCCTAAA	0.0602
ACTCAAGT	-0.053
CGAAGTCA	0.0581
TGACGTAA	0.499
CATCAAAG	0.0154
AGGGGCTG	-0.271
AACGTCGA	0.133
CATAAGCA	-0.0945
CCGTTGCG	0.0674
ATCATCAA	0.326
CGTTATGA	0.0852

Sequence	PBM E-score
CGAGCTCA	-0.0803
ACACGGAC	-0.00107
AAGCTATG	-0.0495
CAAAAAAG	0.254
GCGGTGAA	0.0906
CTAAAGGC	0.0355
CATTTATC	0.151
ACAACCAG	0.0122
CGCGTCAC	0.418
ATTTCGAG	0.0911
CAGGGAAG	-0.244
TAATATGA	0.305
AAACAGGT	0.0221
ACGTAAAC	0.31
AGGAGCTG	-0.256
GATAATCA	0.131
GGCACGTA	0.119
CTGTCACC	0.0496
GACGTGAC	0.394
TGCCAAAA	0.0693
ATTATAAT	0.259
AGTGAACC	-0.0808
AAGCTTTG	-0.087
CACGTACC	-0.0025
ACATGTCA	0.275

Sequence	PBM E-score
AATCACCC	-0.00614
CGCGCCGC	0.326
GACGTCCA	0.276
AAGTAAAT	0.214
GCATCGAA	-0.0745
GCGTCATA	0.463
CATTCTGC	0.0305
ATTATATA	0.239
CACGTGCG	-0.038
ACTATATC	0.128
ATATCATA	0.315
GGGCTGGA	-0.295
CCTGGGGA	-0.402
GCACGTTA	0.0802
AAATATTA	0.286
ATGCGGCG	0.343
CTTGCGGC	-0.0317
TGGATCAA	0.125
TCAGAGGA	-0.193
GATATATA	0.304
GGGTCATA	-0.0664
ACGGCATA	0.245
CATATGAC	0.366
CATATAAG	0.146
CGACGTAA	0.451

Sequence	PBM E-score
CAGAGGAG	-0.0824
CGGCGTCA	0.34
ATGGCGTG	0.113
CGTAATCA	0.427
GCGGTGCC	-0.0111
AATTGCGG	-0.0187
CATAGTAA	0.313
ATGCCGTC	0.323
GAAGAACA	0.131
CGGCATAA	0.135
TATGTCAA	0.378
ACGTTAGG	0.112
TAACTACA	0.0421
ACGTAATC	0.484
AGTCAACG	-0.102
AAGGGACA	-0.141
CACGGCGA	0.21
ATACGTAG	0.186
GAACCGCC	-0.092
CTGACGCA	0.332
CTGTCATA	0.186
GATCGGAC	-0.0973
AACAAATT	0.32
CACCCTCA	-0.212
AGCCGCAA	-0.127

Sequence	PBM E-score
AATGTCAT	0.356
CCTGGATC	-0.334
AATATGAT	0.233
AGTCATCA	0.0814
ACGTCACT	0.495
CATAATTA	0.304
CATACGGA	0.049
CATTGCCC	-0.241
TTACGTAA	0.493
CGACAAAA	0.163
CGCGTCAG	0.0126
AGCCTCGC	-0.0857
ACTACCGC	-0.0306
CATTATCA	0.137
AAGCACGT	0.0741
ACATCAGT	0.218
TCGGCACA	-0.0165
AAACGCAA	0.254
GTCTGGGA	-0.281
GCGCGTCC	-0.198
GATAAGAA	0.291
TAATGTCA	0.356
AGCCGCAT	0.338
AATAAACG	0.157
CAATAGGA	-0.0291

Sequence	PBM E-score
AGTGACGA	0.399
GAGACATA	-0.00422
CGCACGGC	0.375
AATTATGG	0.0357
CTATTCAA	0.197
ATGGATAC	-0.0649
GATTACAC	0.171
CAGAACGG	-0.0224
AGGGGGTA	-0.392
CAGACCTA	-0.00947
CAGGATGC	-0.125
CGGGCGAC	-0.319
AAACGCCA	0.18
AATTATGT	0.304
ATTCAGTA	0.164
AAGAACAC	0.167
CTACATAA	-0.0447
GACATCAC	0.431
CAAAAAAA	0.32
AGGCGGTA	-0.225
GGAAACCC	-0.147
AATCAGCT	0.186
CTACGTAA	0.451
CATAGACC	-0.13
TGTGGAAA	0.186

Sequence	PBM E-score
AGCGCCGA	0.00204
ACGATGAT	0.206
TGCATCAA	0.154
GTTGGCTA	-0.0861
GCGACGGA	-0.224
GCACACTA	-0.138
AAGGCGTA	0.0577
GGACAAAA	0.106
TGATATAA	0.323
ATGTTTCG	0.263
CCGGCACG	-0.1
CTCATGCA	0.00428
GTGCAGAA	0.0789
AACATCAC	0.295
AGGGCACC	-0.282
AACGTCGG	-0.174
ATGTGGGC	-0.068
GATTAATA	0.261
CCCGTCAG	-0.282
CATCATTA	0.327
ACACGGCT	0.266
CACGCTGC	-0.246
ATAATTTA	0.304
GGTCACGA	0.0109
CGCCTTAC	0.163

Sequence	PBM E-score
ATGCCTCC	-0.0323
TGAAATCA	0.322
CCGAGGCG	0.0158
GAGTGACA	0.287
CTAATAAA	0.169
AACTCTGT	0.0458
AGCTTGGA	-0.274
GGATGTCA	0.277
ATAAATTA	0.373
ACTATGTC	0.0789
CCGATTTC	-0.121
AATACGGG	-0.0401
CAGCGTGA	0.0151
CCGGCCAA	-0.232
AACGTACT	0.0968
ACGTCAAA	0.389
TCTCATCA	0.181
CCCAGTAC	-0.202
CCGATGAA	0.0447
ACAGGGGA	-0.218
CTAAATTA	0.262
TTCTGCAA	0.138
TATAAGAA	0.125
ACGTATTG	0.238
ACAGAGAT	0.178

Sequence	PBM E-score
TATCATCA	0.341
CTTACGCA	0.249
ACGACACG	0.0167
AGTTTGAC	0.0432
ATTACACA	0.318
CACCTCGA	0.119
AAACCCGT	0.0445
CAAACTTG	-0.0352
CGGCCTCA	-0.0129
GGTCATAC	0.151
ACGCGATG	0.122
GTCACCAA	0.315
TCCTAGCA	-0.162
TCGAAGCA	-0.0376
GCGCCAAA	-0.042
CTCATACA	0.116
CATGCGAA	0.111
CTGTCATC	0.186
ACGGCGTA	0.358
